# ADAM17 inh – inhibitors of human ADAM17; P78536; recombinant ADAM17, EDANS/DABCYL FRET peptide cleavage; inhibition, % at 6.95 µM; 370,000 tested, 0.83% active; AID 720648;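 active = inhibition above the mean of compounds lying between control limits plus 3 SD, set per campaign, cut at about 8.5% in these data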
# FAS TE block – FAS thioesterase (human) inhibition | P49327 | recombinant FAS-TE, OMFH fluorogenic substrate, fluorescence endpoint | inhibition, % at 15 µM | 360,000 tested, 0.67% active;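 active = compounds whose normalised, plate-corrected inhibition of enzyme fluorescence in the single-dose primary screen is 50% or more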
# ADAM10 inh – inhibits human ADAM10; 370,000 tested, 0.62% active; recombinant ADAM10, EDANS/DABCYL FRET peptide cleavage, 3 h; inhibition, % at 7 µM; O14672; AID 720582;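 active = inhibition above a per-campaign cutoff equal to the mean of compounds falling between control-based bounds plus 3 SD, cut at about 20% in these data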
# Target sequence (O14672 214-748 limits assumed): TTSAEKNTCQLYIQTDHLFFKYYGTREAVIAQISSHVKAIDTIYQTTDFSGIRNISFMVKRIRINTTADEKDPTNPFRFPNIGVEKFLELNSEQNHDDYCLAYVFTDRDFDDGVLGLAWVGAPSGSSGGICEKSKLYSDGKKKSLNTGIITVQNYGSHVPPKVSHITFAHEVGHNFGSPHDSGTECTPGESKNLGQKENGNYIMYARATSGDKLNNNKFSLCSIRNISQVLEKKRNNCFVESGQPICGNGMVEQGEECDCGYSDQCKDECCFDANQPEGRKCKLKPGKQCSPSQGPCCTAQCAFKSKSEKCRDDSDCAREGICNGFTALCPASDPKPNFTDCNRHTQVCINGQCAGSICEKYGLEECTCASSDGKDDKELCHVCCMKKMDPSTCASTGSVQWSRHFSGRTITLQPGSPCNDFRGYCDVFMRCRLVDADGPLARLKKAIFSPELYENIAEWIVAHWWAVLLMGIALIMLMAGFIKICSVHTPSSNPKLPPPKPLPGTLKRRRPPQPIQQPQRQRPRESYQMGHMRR
# KLK7 zymogen act – proKLK7 (human) activation, primary screen; P49862; purified proKLK7, EDANS-DABCYL substrate fluorescence; 100% is mature enzyme control, 0% vehicle; activation, % at 7 µM; 370,000 tested, 0.9% active;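 active = activation above the mean of all tested compounds plus 3 SD, computed per campaign excluding outliers beyond control limits, cut at about 13% in these data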
# GRIN3A LBD mod – modulators (binders) of human NR3A ligand-binding domain. Tm shift relative to glycine control, % at 25 µM. 340,000 tested, 2.5% active. NR3A LBD differential scanning fluorimetry, Tm shift; 0% = protein alone, 100% = glycine-bound protein;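 active = melting temperature shift of at least 10% of the positive control shift, at one fixed dose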
# KLK7 act conf – proKLK7 activation, confirmation. shares compounds with KLK7 zymogen act. purified proKLK7, EDANS-DABCYL substrate fluorescence; scaled: vehicle 0, mature enzyme 100. activation, % at 7 µM. 3,200 tested, 68% active. AID 686949;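 active = activation, as change over the incubation, above the mean of all tested compounds plus 3 SD, cut at about 13% in these data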
# EDANS interfere – fluorescence interference counter-screen for KLK7 activators; activation, % at 7 µM; EDANS-DABCYL substrate fluorescence interference, no enzyme, 4 h; solvent 0%, active enzyme control 100%; 3,200 tested, 80% active; AID 686952; shares compounds with KLK7 zymogen act;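 active = activation above the all-compound mean plus 3 SD, ignoring values outside control-based bounds, cut at about 4.8% in these data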;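 note: value is the 4 h activation minus the activation read at time zero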
# EDANS interf – EDANS fluorescence interference in dose response, no enzyme | shares compounds with KLK7 zymogen act | EDANS-DABCYL peptide fluorescence interference | EC50, µM | 250 tested, 20% active | AID 720493;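 active = compounds that raise the fluorescence signal in this interference counterscreen, with EC50 at or below 10 µM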;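 note: intact quenched peptide substrate alone read at 355 nm excitation and 520 nm emission; signal is fluorescence gain from T0 to T4 after four hours at room temperature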
# Numbers stand for hits; i = inactive; nt = not tested or not shown. Compounds with a hit are over-represented: about 4.6% of the library has one in this group of screens.
SMILES,ADAM17 inh,FAS TE block,ADAM10 inh,KLK7 zymogen act,GRIN3A LBD mod,KLK7 act conf,EDANS interfere,others
O=c1[nH]c2ccc(Cl)cc2c(-c2ccccc2)c1N1CCN(CCO)CC1,i,i,i,29,i,i,i,
CN1CC=C2C(C#N)=C(N)C(C#N)(C#N)C(Cc3ccccc3)C2C1 (stereo unspecified),i,i,i,24,i,i,9.3,
O=C1NC(C2CC3C=CC2C3)Nc2ccccc21 (stereo unspecified),i,i,i,24,nt,25,21,EDANS interf=i
O=C(NCCc1c[nH]c2ccccc12)OCc1cn(Cc2ccccc2Cl)nn1,i,nt,i,i,nt,nt,nt,
O=c1oc2cc(O)ccc2c2c1CCCC2,i,i,i,57.8,i,59.9,70.4,
CCOCCCNc1nc2nc3ccc(C)cn3c(=O)c2cc1C(=O)NCC1CCCO1 (stereo unspecified),i,i,i,55,i,16,26,
O=c1[nH]cccc1-c1nc2ccccc2[nH]1,i,i,i,56,i,66,75,
O=C(c1cnn2c(C(F)(F)F)cc(-c3cccs3)nc12)N1CCCC1,i,i,i,16.1,i,13.0,14.0,
Cc1ccc2oc(C(=O)Nc3nnc(C)s3)c(C)c2c1,i,i,i,i,i,nt,nt,
C=CC[C@]1(c2ccccc2)C(=O)N2C[C@H]3CON(C)[C@H]3C[C@H]2c2ccccc21,i,nt,i,i,nt,nt,nt,
Cn1c(/C(C#N)=C/Nc2ccccn2)nc2ccccc21,i,i,i,55.4,i,182.9,183.2,
Cc1[nH]c2ccccc2c1C(=O)CSc1nc2ncc(Cl)cc2[nH]1,i,i,i,i,i,nt,nt,
COC(=O)[C@]12C[C@H](CC(=O)NCc3ccc(OC)c(OC)c3)C(=O)N(Cc3ccco3)C1=C[C@H](C(C)C)O[C@@H]2C1CC1,i,nt,i,i,nt,nt,nt,
Cc1ccc(S(=O)(=O)c2c(N)n(CCCN(C)C)c3nc4ccccc4nc23)cc1,i,i,i,36,i,i,i,
COc1cc(NC(=O)c2c(F)cccc2F)c(Cl)cc1Cl,i,i,i,20.8,i,28.2,27.1,
CC(C)N1CC=C2C(C#N)=C(N)C(C#N)(C#N)C(c3ccccc3)C2C1 (stereo unspecified),i,i,i,16,i,29,28,
COCCCNC(=O)c1cc2cc3cc(OC)ccc3nc2o1,i,i,i,22.8,i,23.4,28.5,
CCCCN(C)Cc1c(O)ccc2c(-c3ccccc3)cc(=O)oc12,i,i,i,17.3,i,17.4,22.9,
O=C1c2cnc3ncnn3c2CC2c3ccccc3CCN12 (stereo unspecified),i,i,i,100.9,i,195.5,178.9,
COc1cc(OC)cc(C(=O)Nc2nc3ccc(S(C)(=O)=O)cc3s2)c1,i,i,i,i,i,nt,nt,
COc1cc(/C=C/c2nc3ccccc3c(=O)[nH]2)ccc1O,i,i,i,17,nt,i,i,
Cc1ccc(S(=O)(=O)c2c(N)n(NC(=O)C3CC3)c3nc4ccccc4nc23)cc1,i,i,i,37,i,i,4.1,
COC(=O)C(C)Oc1ccc2c3c(c(=O)oc2c1)CCCCC3 (stereo unspecified),i,i,i,24.7,i,i,i,
Cc1ccc(Nc2nnc(SCC(=O)N(C)C3CCS(=O)(=O)C3)s2)cc1 (stereo unspecified),i,i,i,i,i,nt,nt,
O=C(c1ccco1)N1CCN(Cc2cccc3ccccc23)CC1,i,i,i,i,i,nt,nt,
SMILES,ADAM17 inh,FAS TE block,ADAM10 inh,KLK7 zymogen act,GRIN3A LBD mod,KLK7 act conf,EDANS interfere,others
Cc1coc2c1c(C)cc1oc(=O)c(CC(=O)NCCCN3CCCC3=O)c(C)c12,i,i,i,23,i,i,i,
O=S(=O)(c1cccc2cccnc12)N1CCC(c2cn3ccccc3n2)CC1,i,nt,i,i,nt,nt,nt,
Cn1cc(-c2cccc3nncn23)cn1,i,i,i,i,nt,nt,nt,
Cc1ccc2nc(NC(=O)c3ccc(Cn4cc(Cl)cn4)o3)sc2c1,i,i,i,57,i,i,i,
COc1ccc(OC)c(C(c2c(O)nc(SC)[nH]c2=O)c2c(O)nc(SC)[nH]c2=O)c1,i,i,i,13,i,15,15,
CCCCN(C)CCNC(=O)c1cc2cc3ccc(OC)cc3nc2o1,i,i,i,100.3,i,53.6,76.7,
COc1cc2ccccc2cc1C(=O)OCC(=O)N1CCOCC1,i,i,i,15,i,22,19,EDANS interf=i
Cc1onc(-c2c(Cl)cccc2Cl)c1C(=O)NC1C(=O)N2C1SC(C)(C)C2C(=O)O (stereo unspecified),i,i,i,i,i,nt,nt,
CCN(CC)S(=O)(=O)c1ccc2oc(C(=O)N3CCOCC3)c(C)c2c1,i,i,i,i,i,nt,nt,
Cc1cccc(C(=O)Nc2ccc(C(=O)N/N=C/c3cccnc3)cc2)c1,i,i,i,i,i,nt,nt,
CC1CN(Cc2cc(=O)oc3cc(O)ccc23)CC(C)O1 (stereo unspecified),i,i,i,46,i,67,67,
COC(=O)C1=C(C)N(Cc2cccc(C(F)(F)F)c2)C(=NCC2CC2)NC1c1cccc(F)c1 (stereo unspecified),i,nt,i,i,nt,nt,nt,
O=C(C1CCCN(S(=O)(=O)c2ccc([N+](=O)[O-])cc2)C1)N1CCN(Cc2ccccc2)CC1 (stereo unspecified),i,nt,i,i,nt,nt,nt,
CC[C@@H](C)[C@H](NC(=O)CNC(=O)Cc1c(C)c2c(cc(C)c3c(C)coc32)oc1=O)C(=O)O,i,i,i,24,i,i,i,
Cn1c(C(=O)NCCN2CCOCC2)cc2c(=O)n3ccccc3nc21,i,i,i,59.7,i,66.9,74.2,
Clc1ccc([C@H]2OC[C@@]3(CNCc4ccccc4)CS[C@H](c4ccc(Cl)cc4)N23)cc1,i,nt,i,nt,nt,nt,nt,
COc1cc(C2c3cc4c(cc3OC(N3CCCCC3)C2C)OCO4)cc(OC)c1O (stereo unspecified),i,i,i,i,i,nt,nt,
CC(C)N(C(=O)[C@H]1C[C@H](CC(=O)NCCN2CCOCC2)C(=O)N2CCc3c([nH]c4cc(-c5ccco5)ccc34)[C@]12C)C(C)C,i,i,i,124,i,120,127,
Cc1cc(C)cc(C(=O)OCCN(C)C2CN(Cc3cn(Cc4ccc([N+](=O)[O-])cc4)nn3)S(=O)(=O)C2)c1 (stereo unspecified),i,nt,i,i,nt,nt,nt,
COC(=O)[C@]12C[C@H](CC(=O)N3CCN(C(=O)c4ccco4)CC3)C(=O)N(Cc3ccc4c(c3)OCO4)C1=C[C@H](C(C)C)O[C@@H]2C1CC1,i,nt,i,i,nt,nt,nt,
CCc1c(-c2ccc(F)cc2F)ncn1CCc1ccccc1OC,i,nt,i,i,nt,nt,nt,
Cn1c(-c2ccc(C#N)cc2)c(C#Cc2ccccc2)c2ccccc21,i,i,i,i,i,nt,nt,
COc1ccc(CNC(=O)C[C@H]2C[C@H](C(=O)N3CCOCC3)[C@@]3(C)c4[nH]c5cc(-c6ccco6)ccc5c4CCN3C2=O)cc1OC,i,i,i,100,i,57,64,

# From PubChem BioAssay
